In PubChem BioAssay AID1822 (The Scripps Research Institute Molecular Screening Center, 2009) one finds inhibition data, which are given here for 99 compounds.

Hit rate of the full screen: of about 290,000 compounds, about 3,500 (1.2%) were called active. The sample as a whole holds a higher share of actives than the screen did. Values without a mark were called inactive.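 How the source made its calls: active means inhibition above the campaign mean inhibition over all tested compounds plus 3 SD (cut at about 28% in these data); inactive means the rest.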

The subject of the experiment is M18 aspartyl aminopeptidase (Plasmodium falciparum 3D7). Description: PfM18AAP inhibitors, malaria aminopeptidase, primary screen, biochemical, QFRET, recombinant enzyme (AID 1822).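 Further: 0% = plate median of test compound wells and 100% = 2 mM ZnCl2.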 As to conditions: H-Glu-NHMec fluorogenic cleavage, at 7.35 µM, stronger effect = higher value.
On to `CCn1c2ccc(F)cc2c2nnc(SCCN3CCOCC3)nc21`, for which the inhibition – broadly, the change of the read-out against control, counted positive when it falls – is 10.1%. Turning to `COc1cc(/C=C2/C(=O)NN(c3ccc(F)cc3)C2=O)cc([N+](=O)[O-])c1O`, the inhibition was 9.62%. For `CCCCN(CCCC)CCNC(=O)CN1C(=O)COc2ccc(S(=O)(=O)N3CCOCC3)cc21`, the inhibition was 7.53%. For the compound `O=C(N/N=C/c1ccc(OC(=O)c2ccccc2Cl)cc1)c1ccc(O)cc1`, the inhibition is 8.47%.

Consider `COc1cc(Nc2nc3ccc(Cl)cc3n3cnnc23)cc(OC)c1OC`, for which the inhibition was -5.42%. Consider `Cc1nnc(N/N=C/c2cccs2)[nH]c1=O`, for which the inhibition is 0.78%. With `CCS(=O)(=O)Nc1ccc(C(=O)NCCSc2ccccc2)cc1`, the inhibition was -4.1%. As for `CC(=O)Oc1ccc(-c2cccc(C(=O)N3CCCCC3)c2)cc1`, the inhibition was 0.56%. Consider `CC(C)(C)SCCSC1=CC(=O)CC(c2ccccc2)C1` (centres undefined), for which the inhibition is -7.92%. On to `C#CCOc1ccc(/C=C2/C(=O)NN(c3ccccc3)C2=O)cc1OC`, for which the inhibition is 22%. `S=c1[nH]nc(-c2ccco2)n1/N=C/c1ccccc1`: the inhibition was 19.4%. The value for `O=C(COc1ccccc1Cl)Nc1ccc(C(=O)c2ccc(C(=O)O)cc2)cc1` was -8.1%.

As to `CCOc1ccc(C(=O)CCN2CCOCC2)cc1`, the inhibition is -12.6%.

Consider `O=C(CN1CCN(S(=O)(=O)c2cc(Cl)ccc2Cl)CC1)c1ccc(O)c(O)c1`, for which the inhibition was 71.5% (active). As for `Nc1nnn(CC(=O)N/N=C/c2ccc(O)cc2)n1`, the inhibition was 7.09%.

For the compound `CCOc1ccc(-n2c(O)c(/C=N/Nc3nc(C)cc(C)n3)c3ccccc3c2=O)cc1`, the inhibition is 26.7%.

For the compound `Cc1ccsc1C(=O)N[C@@H](C)c1nnc2ccccn12`, the inhibition is -8.31%.

`CCn1c(SCC(=O)N/N=C/c2ccncc2)nc2ccccc21`: the inhibition is -5.49%. In the case of `O=C(Oc1ccc(Br)cc1C(=S)N1CCOCC1)c1cccc([N+](=O)[O-])c1`, the inhibition is 36.5% (active). Regarding `CCn1c(CSCc2c(Cl)cccc2Cl)n[nH]c1=S`, the inhibition is 14.7%.

As to `COc1ccc(/C=N/Nc2nc3ccccc3o2)cc1OC`, the inhibition was 56.5% (active). `Cc1cc(=O)oc2c(C)c(OC(C)C(=O)NC3CCN(Cc4ccccc4)CC3)ccc12` (centres undefined): the inhibition is -1.22%. The value for `C/C(=C\C(=O)c1cccnc1)Nc1ccc(C)c(C)c1` was 1.47%; that for `C=CCN(C(=O)Nc1ccc2oc(C)nc2c1)c1ccccc1` was 13%; that for `Cc1ccc(S(=O)(=O)N2CCCC(C(=O)N3CCN(C)CC3)C2)cc1` (centres undefined) was -0.92%. For `CC1CCN(C(=S)c2ccc(-c3ccc(Cl)cc3Cl)o2)CC1`, the inhibition is 4.16%.

Regarding `CCC(=O)NC(Nc1cc(C)ccn1)(C(F)(F)F)C(F)(F)F`, the inhibition is -6.4%. As for `O=C(CC(n1cncn1)C(Cl)(Cl)Cl)c1ccc([N+](=O)[O-])cc1` (centres undefined), the inhibition was 55.3% (active). On to `Cc1ccc(-c2ccc(/C=C(\C#N)C(N)=S)o2)c([N+](=O)[O-])c1`, for which the inhibition is 34% (active). As for `Cc1ccc(S(=O)(=O)CC(=O)NC(C)c2ccccc2)cc1` (centres undefined), the inhibition is -6.39%. Regarding `O=C(O)CC(CC(=O)N1CCOCC1)c1ccccc1` (centres undefined), the inhibition is -1.93%. The result for `O=C(CSc1nc2ccccc2[nH]1)Nc1nc(-c2ccccc2)c(-c2ccccc2)o1` reads 1.21%; that for `CCCc1nc2ccccc2c(=O)n1/N=C/c1ccc(O)c(O)c1`, 53.2% (active).

`Cc1cccc(-n2c(N)c(C(=O)N3CCN(C)CC3)sc2=S)c1`: the inhibition is 13.6%.

Regarding `CCc1ccc(NC(=O)N2CCc3ccccc3C2)cc1`, the inhibition is -1.34%. As for `Cc1csc(NC(=O)NC2(C(F)(F)F)Oc3ccccc3O2)n1`, the inhibition was 70.8% (active). For the compound `COc1cccc2cc(C(=O)N(C)C)c(=O)oc12`, the inhibition was -12.7%. As for `COc1cc(/C=N/O)ccc1OCc1ccc([N+](=O)[O-])cc1`, the inhibition was 2.23%. For the compound `Cc1ccc2occ(/C=N/NC(=O)c3ccccc3C)c(=O)c2c1`, the inhibition was 6.11%.

With `Cc1nnc(SCC(=O)NC2CCCC2)s1`, the inhibition is 5.86%. As for `CC(=O)N(c1ccc2oc(=O)sc2c1)S(=O)(=O)c1ccc(C)cc1`, the inhibition was 32.7% (active). The result for `COc1ccccc1CCNC(=O)C1CCN(C(=O)/C=C/c2ccccc2)CC1` reads -9.1%; that for `O=C(c1ccc[nH]c1=S)N1CCN(S(=O)(=O)c2ccc(Br)cc2Cl)CC1`, 29.6% (active).

With `S=c1[nH]nc(COc2ccccc2)n1-c1ccccc1`, the inhibition was 19.1%.

On to `O=C(c1cnc(Cl)c(Cl)c1)N1CCN(S(=O)(=O)c2ccc(F)cc2)CC1`, for which the inhibition was -8.29%. As to `Oc1ccc(-c2csc(Nc3cccnc3)n2)cc1`, the inhibition was 55.7% (active). The result for `O=C(COC(=O)c1ccc(N2CCCC2=O)cc1)c1ccc(OC(F)F)cc1` reads 0.74%; that for `COc1ccc(C(=O)CSc2nnc(COc3ccccc3)n2Cc2ccco2)cc1`, -6.68%.

As to `COc1ccc(/C=N/S(=O)(=O)c2ccccc2)cc1OC`, the inhibition was -9.39%.

For `C/C(=N\Nc1cccc(C(=O)O)c1)c1ccc2c(c1)Nc1ccccc1S2`, the inhibition was 28.6% (active). With `CCCc1nnc(NC(=O)CCC(=O)N2CCN(S(=O)(=O)c3ccc(OC)cc3)CC2)s1`, the inhibition is 3.89%. Take `Cc1csc(=NC(=O)c2ccccc2)n1CCO`: the inhibition was 4.05%.

Turning to `Cc1cc(/C=C2\SC(=O)N(C)C2=O)c(C)n1-c1cccc(C(=O)O)c1`, the inhibition was 7.23%. For the compound `CC1CN(C(=O)CCC(=O)NCCCN2CCC(Cc3ccccc3)CC2)c2cc(Cl)ccc2O1` (centres undefined), the inhibition is -5.3%.

For `NC(=O)c1c(Nc2nc3c(F)cccc3s2)sc2c1CCCC2`, the inhibition was 49.1% (active). Take `Cc1cc(NC(=O)CCC(=O)N(Cc2ccccc2)C(C(=O)NC2CCCC2)c2ccc(C)o2)no1` (centres undefined): the inhibition was 8.33%.

For the compound `Cc1cc(N2CCN(c3ccccc3)CC2)nc(N2CCOCC2)n1`, the inhibition was -12.7%. In the case of `O=c1c2cc(-c3ccccc3)sc2nc2n1N=C(c1cccs1)CS2`, the inhibition was 6.06%.

Turning to `Cc1ccc(CNC(=O)C(=O)c2cn(CC(=O)N3CCCC3)c3ccccc23)cc1`, the inhibition is 2.97%.

In the case of `S=C(c1ccc(-c2ccccc2)o1)N1CCCCC1`, the inhibition is 30.8% (active).

For `O=C(NCCS(=O)(=O)N1CCN(c2ccccc2F)CC1)c1ccc(Br)o1`, the inhibition was 0.95%. On to `Cc1c(C)c(C)c2[nH]c(=S)[nH]c2c1C`, for which the inhibition was -2.04%.

Take `CC1CCC(NS(=O)(=O)c2ccc3c(c2)n(C)c(=O)c(=O)n3C)CC1` (centres undefined): the inhibition was -14%. The result for `O=C(CN1CCOCC1)Nc1cc(Cl)ccc1Cl` reads 1.38%; that for `CC(C)(C)c1ccc(C(=O)N2CCC(C(=O)N3CCCCC3)CC2)cc1`, -4.18%; that for `COc1cc(/C=N\Nc2ccc([N+](=O)[O-])cn2)ccc1OCC(=O)O`, 43.1% (active). Regarding `CCCn1c2ccccc2c2cnn(CC(=O)NCCCN3CCCCC3CC)c(=O)c21` (centres undefined), the inhibition is 2.69%. Take `COc1cc(/C=N/Nc2nc3ccccc3s2)ccc1O`: the inhibition was 4.41%.

For the compound `Clc1ccc(Cc2nn3c(-c4ccncc4)nnc3s2)cc1`, the inhibition was 8.22%.

As to `O=S(=O)(c1ccc(Br)cc1)c1nc(-c2ccccc2)oc1N1CCOCC1`, the inhibition was -11.7%. Take `CCOC(=O)CSc1nnc(NC(=O)C2CC(=O)N(c3ccc(F)cc3)C2)s1` (centres undefined): the inhibition was -0.3%. For `CC(=O)NC(CC(=O)O)c1ccc(F)cc1` (centres undefined), the inhibition is 4.92%.

`CC(=O)c1c(C)n(-c2ccc(C)cc2)c2ccc(O)cc12`: the inhibition is -3.09%. `Cn1ncc(Br)c1C(=O)NC1CCCC1`: the inhibition is -2.67%. Regarding `CC(C)c1ccc(NC(=S)NNc2ccc(Cl)c(C(=O)O)c2)cc1`, the inhibition was 39.9% (active). Regarding `CCOC(=O)c1c(-c2ccccc2)oc2cc(Br)c(O)c(C=O)c12`, the inhibition was 28.4% (active).

Regarding `Cc1onc(C(=O)Nc2ccc3c(c2)OCO3)c1[N+](=O)[O-]`, the inhibition is -1.41%. The value for `O=C(Nc1cccc(Cl)c1)C1CCCN(c2cnccn2)C1` (centres undefined) was -0.72%. Consider `COc1ccc(OCc2n[nH]c(=S)n2N)cc1`, for which the inhibition is 32.5% (active).

For `N#Cc1ccc(CSc2ncccn2)cc1`, the inhibition is 0.4%. Turning to `Oc1ccc(-n2nnnc2SCc2c(F)cccc2Cl)cc1`, the inhibition is 9.59%.

As to `CC(=O)c1ccc(N2CCN(C(=O)C3CCN(S(=O)(=O)c4ccc5c(c4)CC(C)N5C(=O)C4CC4)CC3)CC2)cc1` (centres undefined), the inhibition is -0.32%. Regarding `Cc1cc(/C=N/Nc2ccc([N+](=O)[O-])cn2)c(C)n1-c1cccc(C(=O)O)c1`, the inhibition was 50.7% (active).

Regarding `Cc1cccc(N2CCN(C(=O)CCS(=O)(=O)c3ccc4c(c3)NC(=O)C(C)S4)CC2)c1C` (centres undefined), the inhibition is -6.34%.

With `O=C(c1ccc(Cl)c(S(=O)(=O)N2CCCCC2)c1)N1CCCCCC1`, the inhibition is -4.84%. As to `CNC(=O)/C(C#N)=C/c1c(F)cccc1Cl`, the inhibition was -1.65%. As for `Nc1ccccc1SC(C[N+](=O)[O-])c1ccccc1` (centres undefined), the inhibition was 14.1%. Turning to `Cc1ccc(-c2nc3ccccc3[nH]c2=O)cc1`, the inhibition is -7.7%. For `CC1CCN(C(=O)c2ccc3c(=O)n4c(nc3c2)CCCCC4)CC1`, the inhibition is -5.35%. Turning to `COc1ccccc1C(=O)Nn1cnnc1`, the inhibition is 18.1%. For `Cc1cc(C)nc(N/N=C/c2c(C)oc3ccccc23)n1`, the inhibition is -6.94%.

For the compound `CC(C)CNC(=O)C(=O)NCC(c1ccc2c(c1)OCO2)N1CCOCC1` (centres undefined), the inhibition was -5.45%.

Take `CSc1ccc(CNC(=O)c2ccc(NC(=O)C3=CSCCO3)cc2)cc1`: the inhibition was 6.37%.

As for `S=c1[nH]c(-c2cccs2)cn1-c1ccccc1`, the inhibition is 38.5% (active). `C/C(=N\NC(=O)c1ccc(C)cc1)C1C(=O)c2ccccc2C1=O`: the inhibition is 9.83%. In the case of `CN(C)S(=O)(=O)c1cccc(NC(=S)N/N=C/C(=O)c2ccccc2)c1`, the inhibition was 29.6% (active). On to `COc1ccc(-c2cn(-c3ccc(OC)cc3)c(=S)[nH]2)cc1`, for which the inhibition was 24.3%.

For the compound `COc1cccc(NC(=O)Nc2nnc(N3CCCCC3C)s2)c1` (centres undefined), the inhibition was 0.21%. As to `C[C@H](NC(=O)c1nc[nH]c1C(=O)NCC(=O)OC(C)(C)C)c1ccccc1`, the inhibition is 1.03%.
